Experimental data as given in PubChem BioAssay (NCATS).
Values without a mark were called inactive. No rule for the calls is given here.

Each compound was assayed on HIV-1 nucleocapsid protein NCp7 (binding to TG oligonucleotide) (assay: HIV Nucleocapsid (AID 346;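 also: potency is for inhibitors that block NC binding and lower polarization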)). Settings: HIV-1 NC / fluorescein-TGTGTGTG probe, fluorescence polarization.
Procedure, shortened: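 Inhibition of nucleocapsid binding to single-stranded 5'-TGTGTGTG probe (10 nM) was measured by fluorescence polarization after 1 hr at room temperature with 100 nM protein under high-salt, zinc-containing, reducing conditions.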
Potency is read from the fitted curve at half-maximal effect.

SMILES	Potency
COc1ncc2nc(-c3cc(F)cc(F)c3)c(=O)n(C[C@H]3CCCO3)c2n1	> 20 µM
O=c1c(-c2ccc(F)cc2)nc2cnc(Oc3cccc(Cl)c3)nc2n1C[C@H]1CCCO1	> 20 µM
COc1ccccc1-c1nccc(NC2CCNCC2)n1	> 20 µM
COCC(=O)N1CCC2(CCCN(C(=O)Nc3cccc(F)c3)C2)CC1	> 20 µM
c1ccc2c(NC3CCNCC3)nc(-c3ccoc3)nc2c1	> 20 µM
Cc1nc2cnc(Nc3ccccc3)nc2n(CCc2ccccc2)c1=O	> 20 µM
CN1CCN(c2ncc3nc(-c4ccc(Cl)cc4)c(=O)n(Cc4cccs4)c3n2)CC1	> 20 µM
COc1ccc(-n2c(=O)c(C)nc3cnc(N(C)C)nc32)cc1	> 20 µM
N#Cc1cccc(NC(=O)N2CC[C@@]3(CCCN(C(=O)c4cc(C(F)(F)F)cc(C(F)(F)F)c4)C3)C2)c1	> 20 µM
COc1ccc2[nH]cc(CCNc3ncnc4ccc(-c5cccc(C#N)c5)cc34)c2c1	> 20 µM
COc1ccc(-n2c(=O)c(C)nc3cnc(Oc4cccc(Cl)c4)nc32)cc1	> 20 µM
COc1ccc2[nH]cc(CCNc3cc(-c4ccccc4C)ncn3)c2c1	> 20 µM
CS(=O)(=O)N1CCC[C@@]2(CCN(c3ccccc3)C2)C1	> 20 µM
COc1ccc(CNc2ncnc3ccc(-c4cccnc4)cc23)c(OC)c1	> 20 µM
COc1ccc(CNc2ncncc2-c2ccccc2C)c(OC)c1	> 20 µM
COc1ccc(CNc2ccnc(-c3cccc(C#N)c3)n2)c(OC)c1	> 20 µM
COc1ccccc1CN1CC[C@@]2(CCCN(C(C)=O)C2)C1	> 20 µM
O=C(c1ccco1)N1CCC2(CCCN(Cc3ccccc3)C2)CC1	> 20 µM
COc1ccccc1CNc1cc(-c2c(C)noc2C)ncn1	> 20 µM
COc1ccc(Oc2ncc3nc(-c4ccc(Cl)cc4)c(=O)n(C)c3n2)cc1	> 20 µM

SMILES	Potency
O=C(c1cc(C(F)(F)F)cc(C(F)(F)F)c1)N1CCC2(CC1)CN(c1ccccn1)C2	> 20 µM
O=c1c(-c2ccc(F)cc2)nc2cncnc2n1Cc1ccccc1	> 20 µM
Cc1cccc(CNc2nc(-c3ccccc3CN(C)C)nc3ccccc23)c1	> 20 µM
N#CCCn1c(=O)cnc2cnc(N3CCNCC3)nc21	> 20 µM
O=c1cnc2cnc(Oc3ccccc3)nc2n1Cc1cccs1	> 20 µM
COc1ccc(CNc2ncncc2-c2cccc(NS(C)(=O)=O)c2)c(OC)c1	> 20 µM
O=C(c1csnn1)N1CCC[C@@]2(CCN(C(c3ccccc3)c3ccccc3)C2)C1	> 20 µM
Cc1cccc(CNc2ncnc3ccc(-c4ccccc4C#N)cc23)c1	> 20 µM
c1ncc(-c2ccoc2)c(NC2CC2)n1	> 20 µM
CN(Cc1ccco1)c1ccnc(-c2cccnc2)n1	> 20 µM
CS(=O)(=O)N1CCC2(CCCN(Cc3cc(C(F)(F)F)cc(C(F)(F)F)c3)C2)CC1	> 20 µM
COc1ccc(C(=O)N2CCC[C@@]3(CCN(Cc4nccs4)C3)C2)cc1	> 20 µM
COc1cccc(-c2cncnc2NCCN2CCOCC2)c1	> 20 µM
COc1cccc(Cn2c(=O)c(-c3cccc(C#N)c3)nc3cnc(N4CCOCC4)nc32)c1	> 20 µM
COc1ccc(C(=O)N2CCC3(CC2)CN(Cc2ccc(C#N)cc2)C3)cc1	> 20 µM
CN(Cc1ccco1)c1ncncc1-c1cccc(C#N)c1	> 20 µM
COc1ccccc1CNc1ncnc2ccc(-c3cccc(C#N)c3)cc12	> 20 µM
O=C(c1cnccn1)N1CCC2(CC1)CN(C(c1ccccc1)c1ccccc1)C2	> 20 µM
Cc1ccccc1-c1nc(NCc2cccs2)c2ccccc2n1	> 20 µM
CN(C)Cc1ccccc1-c1cc(N(C)C)ncn1	> 20 µM
